# Screening data (PubChem)
# TDP1 cell CPT: DT40-hTDP1 cell growth loss with CPT | AID 686979 | chicken DT40 Tdp1-/-;hTDP1 cells + 20 nM CPT, ATP luminescence, 48 h | 12% of 420,000 active | Potency, µM (highest dose often 46.2 µM), without a hit: at the top dose activity change, negative = growth inhibition, actives largely listed as inhibitors; also: potency is read from the fitted curve at half-maximal effect; nearly all actives have a fitted effect of over 55% in size
#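 Chicken DT40 Tdp1-/- cells stably complemented with human TDP1 were seeded at 400 cells/well in medium containing 20 nM camptothecin, exposed to pin-transferred compounds, and grown at 37 °C for at least 48 hr. Viability was read as ATP luminescence.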
# HT1080 IDH1KD tx: kills HT-1080 cells with IDH1 knockdown | HT-1080 IDH1 knockdown viability, ATP luminescence, 48 h | Potency, µM (series often up to 46.1 µM), for inactives: top-dose activity, negative = toxicity, hits mostly cytotoxic | 2% of 360,000 active | AID 686971;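 also: potency is read from the fitted curve at half-maximal effect; 0% = DMSO wells and -100% = cell-free medium wells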
#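 Cytotoxicity counter-line: IDH1KD HT-1080, 48 h, CellTiter-Glo. Curves classed by r2, magnitude and activity.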
# IL-1B inflam inh: inflammasome signaling inhibition, IL-1 beta readout; THP-1 LPS/ATP IL-1B secretion, AlphaLISA, 16 h; hits give low values; activity change, % at 57.5 µM; 4.7% of 360,000 active; AID 743279; in the data active = activity change below about -50%; inconclusive = mostly about -30% to -49%
#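 Secreted IL-1B measured by AlphaLISA bead assay after 16 h compound exposure of THP-1 cells; compounds (final up to 57.5 uM) added 1 h before LPS (250 ng/mL) and ATP (1.25 mM) stimulation; lower signal means less secretion.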
# HT1080-NT tox: kills 2HG-producing HT-1080-NT fibrosarcoma cells. HT-1080-NT fibrosarcoma viability, CellTiter-Glo ATP luminescence, 48 h. Potency, µM (top dose mostly 46.1 µM), for inactives: top-dose activity, negative = less viability, most hits filed as cytotoxic. 1.6% of 360,000 active;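 also: NT is the 2HG producing partner of a matched IDH1 knockdown line; potency is read from the fitted curve at half-maximal effect; 0% = DMSO-treated cells and -100% = media-only wells without cells; nearly all actives have a fitted effect of over 55% in size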
#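 Read-out is CellTiter-Glo luminescence after 10 minutes at room temperature, following 48 hours' compound treatment of HT-1080-NT cells (750 cells/well, RPMI, 5% FBS, 37 degrees C).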
# TDP1 cell noCPT: qHTS for Inhibitors of human tyrosyl-DNA phosphodiesterase 1 (TDP1): qHTS in cells in absence of CPT; DT40 Tdp1-/- hTDP1 cells, no CPT, ATP luminescence, 48 h; Potency, µM (top dose mostly 46.2 µM), for the others: top-dose activity change, negative = growth inhibition, usual class: inhibitors; 15% of 420,000 active; AID 686978, 2013; also: potency is read from the fitted curve at half-maximal effect; nearly all actives have a fitted effect of over 55% in size
#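 Luminescent ATP content (CellTiter-Glo) served as the growth readout. Knockout chicken DT40 cells expressing human TDP1 were exposed to compounds without camptothecin for a minimum 48 hr at 37 °C.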
# ELG1 repair inh: blocks ELG1-dependent DNA repair in HEK293T cells | HEK293T ELG1-luciferase reporter, luminescence, 16 h; DNA damage induced by 5-fluorouridine | Potency, µM (highest dose often 46.1 µM), inactives show at the top dose activity change, negative = inhibition, actives largely listed as inhibitors | 2.3% of 330,000 active; also: potency is read from the fitted curve at half-maximal effect; nearly all actives have a fitted effect of over 55% in size
#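 5-Fluorouridine DNA damage + compound/DMSO, 2,000 cells/well, 16 h, 37 °C/5% CO2. ONE-Glo, 30 min RT, luminescence. Readout = decrease in reporter signal.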
# Starred values were filed as active, the others as inactive; i = inactive; ? = inconclusive; / = no result shown; [ ] = another dose, or the depositor's remark. Rows were chosen to be rich in hits. Some 19% of all compounds tested hit in one or more screens of this group. Unless noted, calls follow the shape of the dose curve; as a rule, active = well fitted curve in the direction sought with a large enough effect; inconclusive = small, poorly fitted or top-dose-only effect, or another doubt; inactive = no such curve, though single readings can be large; an effect the other way counts as inactive or inconclusive. Unless noted, % is scaled to controls: 0 for no effect and ±100 for the full control effect.
SMILES,TDP1 cell CPT,HT1080 IDH1KD tx,IL-1B inflam inh,HT1080-NT tox,TDP1 cell noCPT,ELG1 repair inh
COc1ccc(NC(C)=O)cc1NC(C)c1nc2sc(C)c(C)c2c(=O)[nH]1 (stereo not given),7%,-3%,0,-6%,-4%,21µM*
CNC(=O)/C(=C\c1cccc(Oc2ccccc2)c1)NC(=O)c1ccccc1,3%,4%,?,11%,-23%,-2%
COc1cc(OC)c(NS(=O)(=O)c2cc3c(cc2C)N(C(C)=O)CCO3)cc1Cl,-24%,/,/,/,?,/
COc1cc(C)c(C)cc1S(=O)(=O)N1CCN(Cc2ccc3c(c2)OCO3)CC1,-22%,1%,-9,-5%,?,?
CCC(C)Sc1ccc([C@H]2N[C@@](Cc3ccccc3)(C(=O)OC)[C@H]3C(=O)N(CC)C(=O)[C@@H]23)cc1OC (stereo not given in full),?,-3%,-18,12%,21µM*,4%
COc1cc(OC)c(OC)cc1CN1CCCC(n2cc(C(=O)N3CCCCC3)nn2)C1 (stereo not given),19%[9.04 µM],/,/,/,-9%,/
CCOC(=O)c1c[nH]c2cc(OCC(C)C)c(OCC(C)C)cc2c1=O,-4%,/,/,/,-11%,/
CC1=C(c2ccc(F)cc2)S(=O)(=O)N=C1N1CCC(C(=O)NCCc2ccco2)CC1,-6%,/,/,/,-22%,/
CCCC[C@@H]1CNC(=O)C(=O)N1CCCC,1%,9%,19,18%,-22%,/
NS(=O)(=O)c1ccc(N=Nc2c(O)ccc3ccccc23)cc1,-13%,1%,-29,?,?,-6%
CCOC(=O)c1[nH]c(C)c(C(=O)OCc2ccccc2F)c1C,6.5µM*,9.2µM*,19,12µM*,9.2µM*,?
Cc1cn([C@H]2C[C@H](O)[C@@H](/C=C/C(=O)NCCN3CCOCC3)O2)c(=O)[nH]c1=O,-12%,9%,34,21%,12%,/
O=C(c1ccc2[nH]c(=O)c(=O)[nH]c2c1)N1CCN(Cc2ccccc2)CC1,9%,14%,32,7%,5%,12%
O=[N+]([O-])c1ccc2nc(-c3ccc(Cl)cc3)[nH]c2c1,?,-10%,?,-10%,16µM*,?
COc1ccc(NC2CCCN(Cc3cccc4cnccc34)C2)cc1 (stereo not given),?,1%,17,-4%,21µM*,10%
CC(=Nc1ccccc1)C1=C(O)C(Cc2cccc(F)c2)NC1=O (stereo not given),0.0058µM*,?,71,0.026µM*,0.1µM*,/
Cc1cc(C([O-])=C(C(=S)Nc2ccc(F)cc2)[n+]2ccccc2)c(C)n1-c1ccc(F)cc1,26µM*,-2%,-19,-1%,21µM*,/
Cc1ccc(O)c(C2=Nc3ccccc3N=C(c3cccs3)C2)c1,?,-1%,-12,0%,16µM*,14%
COc1ccc(Cn2c(=O)c3oc4ccccc4c3n(CC(=O)Nc3cc(C)cc(C)c3)c2=O)cc1,-7%,/,/,/,-1%,/
Cc1ccc(S(=O)(=O)N/N=C/c2c(F)cccc2Cl)cc1,16µM*,9%,16,7%,?,-2%
CCn1cnc2cc(NCc3nc4ccccc4n3Cc3ccccc3)ccc21,15µM*,-12%,-13,-22%,?,?
CC(C)(C)CC(C)(C)N=C1Nc2ccc(Cl)cc2NC12C[C@H]1CCC(=O)N3CC[C@@H](C2)[C@@H]13 (stereo not given in full),?,/,/,/,13µM*,/
CCCNc1c(NS(=O)(=O)c2cccs2)c(=O)oc2ccccc12,-4%,-6%,20,9%,9%,0%
O=C(NCC1Cc2cc(F)cc(-c3cnccn3)c2O1)c1cccc(-c2ccccc2F)c1 (stereo not given),12µM*,/,/,/,23µM*,/
O=c1[nH][nH]c2cc(=O)n(-c3ccc(Cl)cc3)nc12,-24%,-10%,22,-4%,-12%,-3%
SMILES,TDP1 cell CPT,HT1080 IDH1KD tx,IL-1B inflam inh,HT1080-NT tox,TDP1 cell noCPT,ELG1 repair inh
Cc1ccc(NC(=S)NC2CCN(Cc3ccccc3)CC2)cc1C,?,-6%,-20,-21%,26µM*,?
COc1c(-c2ccc(O)cc2)oc2cc(O)cc(O)c2c1=O,?,-2%,58,0%,?,?
Cn1cccc1C(=O)N1CCC2(CCN(Cc3ccc(C#N)cc3)CC2)CC1,-29%,/,/,/,?,/
O=C(NC(=S)Nc1ccc(NC(=O)c2cccs2)cc1)c1ccco1,?,-24%,-14,-16%,?,?
CCN(CC)c1ncnc2c1ncn2Cc1c(Cl)cccc1Cl,?,?,-8,-27%,?,?
COC(=O)c1ccc([C@H](NC(=O)c2ccco2)[C@]2(C)C[C@H]2C2CCCCC2)cc1,?,-7%,-21,-18%,?,/
CCOc1ccccc1N1CCN(C(=O)c2cc(C)oc2C)CC1,18µM*,?,-9,-3%[9.24 µM],23µM*,-20%
CCOC(=O)C1=CCN(S(=O)(=O)c2cccc(Cl)c2)C1c1cccc(F)c1 (stereo not given),21µM*,-9%,?,-14%,21µM*,/
COc1cccc(Nc2ncc3nc(C)c(=O)n(CCC#N)c3n2)c1,0.23µM*,/,/,/,0.92µM*,/
O=C(N/N=C/c1cc([N+](=O)[O-])ccc1O)c1cccc(NC(=O)c2cccc(Cl)c2)c1,5.2µM*,-13%,92,-1%,3.3µM*,?
O=C(c1ccccc1)N1CCc2ccccc21,0%,9%,-10,5%,-14%,28%
COC(=O)c1cccnc1N1CCN(c2ccccc2F)CC1,1%,23%,-3,18%,1%,7%
CC(C)C[C@H]1CN([C@@H](Cc2ccccc2)CN2CCC[C@@H]2CN2C(=O)C(=O)NC[C@@H]2Cc2ccccc2)C(=O)C(=O)N1CCc1ccccc1,16µM*,?,-67*,?,16µM*,/
O=C(CCCc1ccccc1)Nc1ccnn1C1CCN(Cc2ccccc2F)CC1,23µM*,5%,-19,1%,21µM*,?
Cc1ccc(C(=O)c2cc([N+](=O)[O-])ccc2N2CC(C)OC(C)C2)cc1 (stereo not given),5.8µM*,?,33,18µM*,3.3µM*,-21%
CCCCN(C)C(=O)Cc1c(OC)ccc2cc(Br)ccc12,23µM*,-2%,14,-7%,18µM*,-8%
